Assay results as given in PubChem BioAssay (NCI).
About 83,000 compounds went through this panel and 20% of them were active in at least one assay; those are over-represented in the sample as a whole.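 Step 1: grow cells in 96-well plates. Step 2: add test compound at a single concentration. Step 3: incubate 48 h. Step 4: record percent growth.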 The source made the active and inactive calls. The calls were made as follows: active = growth percent below 10; inactive = the rest.

How the values were obtained:
Experiment in all cases: NCI-60 one-dose screen, 48 h (100 = growth as untreated, 0 = no growth, -100 = all killed)
Conditions in all cases: 10 µM unless noted
HT29 colon = test system: HT29 colon
SNB-75 CNS = test system: SNB-75 CNS
U251 CNS = test system: U251 CNS
SK-MEL-5 melanoma = test system: SK-MEL-5 melanoma
UACC-62 melanoma = test system: UACC-62 melanoma
LOX IMVI melanoma = test system: LOX IMVI melanoma
SK-MEL-28 melanoma = test system: SK-MEL-28 melanoma
PC-3 prostate = test system: PC-3 prostate
SK-MEL-2 melanoma = test system: SK-MEL-2 melanoma
SNB-19 CNS = test system: SNB-19 CNS

Measured: growth

COc1ccc2nc3cc(Cl)ccc3c(Nc3cc(C(C)C)c(O)cc3C)c2c1
active: HT29 colon 5.84% | SK-MEL-5 melanoma -91%
inactive: SNB-75 CNS 63.7% | U251 CNS 19.5% | UACC-62 melanoma 65.8% | LOX IMVI melanoma 26.8% | SK-MEL-28 melanoma 71.4%

CC(O)c1nc2c(c(=O)n(C)c(=O)n2C)n1C (configuration not stated)
inactive: HT29 colon 113% | SNB-75 CNS 102% | U251 CNS 102% | SK-MEL-5 melanoma 104% | UACC-62 melanoma 102% | LOX IMVI melanoma 104% | SK-MEL-28 melanoma 126%

O=C(Nc1ccc(Cl)cc1Cl)Nc1ccc(-c2cccnc2)cc1N1CCC(CO)CC1
inactive: HT29 colon 28% | SNB-75 CNS 39.4% | U251 CNS 29.8% | PC-3 prostate 16.6% | SK-MEL-5 melanoma 27.4% | UACC-62 melanoma 26% | LOX IMVI melanoma 37.7% | SK-MEL-28 melanoma 46.6% | SK-MEL-2 melanoma 34.9%

O=C1C(=O)c2ccc(Br)cc2-c2cc(Br)ccc21
inactive: HT29 colon 105% | SNB-75 CNS 84.2% | PC-3 prostate 83.7% | SK-MEL-5 melanoma 63.3% | UACC-62 melanoma 92.4% | SK-MEL-28 melanoma 76.7% | SK-MEL-2 melanoma 87.7%
active: U251 CNS -31.8% | LOX IMVI melanoma -24.6%

N#CCCCCCn1c2ccccc2c2c3c(c4c5ccccc5[nH]c4c21)C(=O)N(O)C3=O
active: HT29 colon 3.99% | U251 CNS -46.2% | PC-3 prostate -3.49% | SK-MEL-5 melanoma -97% | UACC-62 melanoma -35.7% | LOX IMVI melanoma -81% | SK-MEL-28 melanoma -2.36% | SK-MEL-2 melanoma 3.52%
inactive: SNB-75 CNS 29.4%

COc1cc(Oc2cc(-c3cccnc3)ccc2NC(=O)Nc2ccc(F)cc2F)cc(OC)c1OC
inactive: HT29 colon 105% | SNB-75 CNS 83.8% | U251 CNS 92.2% | PC-3 prostate 84.3% | SK-MEL-5 melanoma 92.6% | UACC-62 melanoma 88.9% | LOX IMVI melanoma 107% | SK-MEL-28 melanoma 119% | SK-MEL-2 melanoma 112%

CC(=O)NC1(C(=O)O)CCCC1
inactive: HT29 colon 116% | SNB-75 CNS 102% | U251 CNS 107% | SK-MEL-5 melanoma 112% | UACC-62 melanoma 110% | LOX IMVI melanoma 106% | SK-MEL-28 melanoma 88.6%

c1ccc(N2CCN(c3nncc4ccccc34)CC2)nc1
inactive: HT29 colon 98.2% | SNB-75 CNS 105% | U251 CNS 96.9% | PC-3 prostate 101% | SK-MEL-5 melanoma 97.5% | UACC-62 melanoma 99.6% | LOX IMVI melanoma 97.5% | SK-MEL-28 melanoma 108% | SK-MEL-2 melanoma 103%

C=C(C[C@](O)(C(=O)/C=C/c1ccc(Cl)cc1)C(=O)OC)c1ccccc1
active: LOX IMVI melanoma -72.4%
inactive: HT29 colon 16.4% | SNB-75 CNS 75.7% | U251 CNS 28.6% | PC-3 prostate 65.4% | SK-MEL-5 melanoma 76% | UACC-62 melanoma 53.8% | SK-MEL-28 melanoma 95.4% | SK-MEL-2 melanoma 102%

CC1=CC(=O)C(C(C)=Nc2ccccc2Cl)C(=O)O1 (configuration not stated)
inactive: HT29 colon 101% | SNB-75 CNS 83.6% | U251 CNS 103% | SK-MEL-5 melanoma 120% | UACC-62 melanoma 98% | LOX IMVI melanoma 83.6% | SK-MEL-28 melanoma 105%

COc1ccc2c3c(c(OCCCN(C)C)nc2c1)-c1ccc(Cl)cc1C3=O
inactive: SNB-75 CNS 53% | SK-MEL-5 melanoma 39.2% | SK-MEL-2 melanoma 72.5%
active: HT29 colon -80.8% | U251 CNS -84.9% | PC-3 prostate -19.5% | UACC-62 melanoma -49% | LOX IMVI melanoma -93.3% | SK-MEL-28 melanoma -74.2%

C=C(C[C@@](O)(C(=O)Oc1ccccc1)C(=O)C1CCCCC1)c1ccccc1
inactive: HT29 colon 103% | SNB-75 CNS 72.3% | U251 CNS 95.8% | PC-3 prostate 84.2% | SK-MEL-5 melanoma 96.3% | UACC-62 melanoma 90.3% | LOX IMVI melanoma 101% | SK-MEL-28 melanoma 98% | SK-MEL-2 melanoma 105%

CC(C)(C)c1ccc(S(=O)(=O)O)s1
inactive: HT29 colon 106% | SNB-19 CNS 95.5% | U251 CNS 105% | PC-3 prostate 52.7% | SK-MEL-5 melanoma 109% | UACC-62 melanoma 93.8% | LOX IMVI melanoma 102% | SK-MEL-28 melanoma 112%

CCc1[nH]nc(-c2ccc(OC)cc2)c1-c1ccccc1OCCN(CC)CC
inactive: HT29 colon 85.9% | SNB-75 CNS 60.4% | U251 CNS 96% | PC-3 prostate 76% | SK-MEL-5 melanoma 85.2% | UACC-62 melanoma 106% | LOX IMVI melanoma 80.2% | SK-MEL-28 melanoma 107% | SK-MEL-2 melanoma 95.5%

O=C(CN1CCCCC1)Sc1nnc2sc3ccccc3n12
inactive: HT29 colon 118% | SNB-75 CNS 74.6% | U251 CNS 98.5% | SK-MEL-5 melanoma 99.2% | UACC-62 melanoma 107% | LOX IMVI melanoma 103% | SK-MEL-28 melanoma 120% | SK-MEL-2 melanoma 109%

CCCCCCCCCCCCCCCCN=C(CC(=O)O)C(=O)O
inactive: HT29 colon 82.1% | SNB-75 CNS 91.6% | U251 CNS 101% | PC-3 prostate 91.9% | SK-MEL-5 melanoma 113% | SK-MEL-28 melanoma 103% | SK-MEL-2 melanoma 92.8%

CCC1=C(c2ccc(OC)cc2)C(C)(C)Oc2cc(O)c(CN3CCCC3)cc21
inactive: HT29 colon 66.6% | SNB-75 CNS 75% | U251 CNS 82.5% | PC-3 prostate 70.5% | SK-MEL-5 melanoma 67% | UACC-62 melanoma 90.1% | LOX IMVI melanoma 59.3% | SK-MEL-28 melanoma 101% | SK-MEL-2 melanoma 86.3%

CCN(CC)CCNc1ccc(Cl)cc1Cl
inactive: HT29 colon 101% | SNB-75 CNS 98.5% | U251 CNS 102% | SK-MEL-5 melanoma 103% | UACC-62 melanoma 112% | LOX IMVI melanoma 102% | SK-MEL-28 melanoma 118% | SK-MEL-2 melanoma 108%

CCCCCCCC/C=C/CCCCCCCC1=NC(C)(C)CN1CCO
inactive: SNB-19 CNS 60.5% | PC-3 prostate 22.8%
active: HT29 colon -42.1% | U251 CNS -35.5% | SK-MEL-5 melanoma 3.21% | UACC-62 melanoma -64.4% | LOX IMVI melanoma -74.6% | SK-MEL-28 melanoma -68.4% | SK-MEL-2 melanoma -44.4%

ClC1=C(Cl)C(Cl)=C(Cl)C1=C/C=C/c1ccccc1
inactive: SNB-75 CNS 19.8%
active: HT29 colon 7.03% | U251 CNS -93.3% | SK-MEL-5 melanoma -97.3% | UACC-62 melanoma -83.6% | LOX IMVI melanoma -91.6% | SK-MEL-28 melanoma -74.1%

c1cnc2ccc3ncccc3c2c1
inactive: HT29 colon 113% | SNB-75 CNS 89.5% | U251 CNS 104% | SK-MEL-5 melanoma 106% | UACC-62 melanoma 99.2% | LOX IMVI melanoma 97.9% | SK-MEL-28 melanoma 85.5%

Cn1cnc([N+](=O)[O-])c1S(=O)(=O)Oc1ccc(Cl)cc1
inactive: SNB-19 CNS 102% | U251 CNS 85.4% | PC-3 prostate 90.8% | SK-MEL-5 melanoma 95.4% | UACC-62 melanoma 78.7% | LOX IMVI melanoma 45.2% | SK-MEL-28 melanoma 97.4% | SK-MEL-2 melanoma 90.6%
active: HT29 colon -36.9%

CCCCCCCC1(C)NC(=O)NC1=O (configuration not stated)
inactive: HT29 colon 114% | SNB-75 CNS 84.5% | U251 CNS 99.5% | SK-MEL-5 melanoma 106% | UACC-62 melanoma 106% | LOX IMVI melanoma 103% | SK-MEL-28 melanoma 87.7%

O=C(Nc1ccc(Cl)cc1)Nc1ccc(Nc2nncc3ccccc23)cc1
active: PC-3 prostate 1.46% | SK-MEL-5 melanoma 7.12%
inactive: HT29 colon 32.4% | SNB-75 CNS 46.3% | U251 CNS 18.3% | UACC-62 melanoma 13.4% | LOX IMVI melanoma 33.6% | SK-MEL-28 melanoma 44.1% | SK-MEL-2 melanoma 18.9%

CSc1ncc2ncn(C3OC(CO)C(O)C3O)c2n1 (configuration not stated)
inactive: HT29 colon 108% | SNB-75 CNS 96% | U251 CNS 103% | SK-MEL-5 melanoma 129% | UACC-62 melanoma 103% | LOX IMVI melanoma 108% | SK-MEL-28 melanoma 115%

ClC1C2CC(c3ccccc32)C1Cl (configuration not stated)
inactive: HT29 colon 100% | SNB-19 CNS 104% | U251 CNS 106% | PC-3 prostate 104% | SK-MEL-5 melanoma 113% | UACC-62 melanoma 101% | SK-MEL-28 melanoma 108% | SK-MEL-2 melanoma 104%

O=c1ccn(C2CCCO2)c(=O)[nH]1 (configuration not stated)
inactive: HT29 colon 98.3% | SNB-19 CNS 109% | U251 CNS 97.2% | PC-3 prostate 105% | SK-MEL-5 melanoma 111% | UACC-62 melanoma 109% | LOX IMVI melanoma 107% | SK-MEL-28 melanoma 108% | SK-MEL-2 melanoma 124%

COc1ccc(C(=O)C(C)Br)cc1OC (configuration not stated)
inactive: HT29 colon 37.7% | SNB-19 CNS 95.7% | U251 CNS 78.7% | PC-3 prostate 98.6% | SK-MEL-5 melanoma 92.1% | UACC-62 melanoma 86.3% | LOX IMVI melanoma 79.2% | SK-MEL-28 melanoma 112% | SK-MEL-2 melanoma 86%

CSc1nc2c(c(=O)n1C)C(c1ccccc1)C1=C(N2)/C(=C/c2ccccc2)CCC1 (configuration not stated)
inactive: HT29 colon 53.7% | SNB-19 CNS 66.1% | U251 CNS 48.8% | PC-3 prostate 48.1% | SK-MEL-5 melanoma 40% | UACC-62 melanoma 58.2% | SK-MEL-28 melanoma 78.7% | SK-MEL-2 melanoma 29.5%

OCCOc1c(Cl)cc(Cl)cc1Cl
inactive: HT29 colon 110% | SNB-19 CNS 94.2% | U251 CNS 103% | PC-3 prostate 101% | UACC-62 melanoma 94.6% | LOX IMVI melanoma 100% | SK-MEL-28 melanoma 96.8% | SK-MEL-2 melanoma 126%

Cc1cc(O)c2c(c1)C[C@H]1[C@@H]3CC[C@H]4CC(=O)CC[C@]4(C)[C@H]3CC(=O)[C@]21C
inactive: HT29 colon 67.6% | SNB-19 CNS 94.5% | U251 CNS 81.6% | PC-3 prostate 80.9% | SK-MEL-5 melanoma 73.3% | UACC-62 melanoma 57.4% | SK-MEL-28 melanoma 101% | SK-MEL-2 melanoma 83.3%

COC(=O)C[C@@H]1CC=CC(=O)/C1=C(O)/C=C/c1ccccc1
active: HT29 colon -65.3% | SNB-19 CNS 2.77% | U251 CNS -67.4% | PC-3 prostate 3.43% | SK-MEL-5 melanoma -97.8% | UACC-62 melanoma -67.5% | SK-MEL-28 melanoma -35.5% | SK-MEL-2 melanoma -22%
